# Records with an inconclusive call do not appear. Calls of active or inactive are those of the source. How the source made its calls: active means hit-call score of the fitted dose curve at least 0.9, where 1 is the maximum; inconclusive means response in the unintended direction; inactive means score below 0.9.
# Tests used:
# [1] = target: Adenosine receptor A1 (Bos taurus) (UniProt P28190); experiment: NVS_GPCR_bAdoR_NonSelective: NovaScreen (NVS) G Protein-Coupled Receptor Assay for bovine Adenosine Receptor (AdoR), Non-selective Binding (AID 2283244)
# Method in brief: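 Cell-free binding with membranes from bovine striatum: radioligand displaced by test chemical, read after 1 h by filtration and scintillation. Single-point 25 uM duplicate primary, 50 uM top concentration in follow-up curves, DMSO baseline.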
# [2] = tested on: guinea pig Leukotriene B4 Receptor (LTB4), gene 100379538; experiment: NVS_GPCR_gLTB4: NovaScreen (NVS) G Protein-Coupled Receptor Assay for guinea pig Leukotriene B4 Receptor (LTB4) (AID 2283247)
# Method in brief: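 Membranes from guinea pig spleen incubated 2 h with radioligand and compound; bound counts measured by filtration and scintillation. Screened first at 25 uM in duplicate, then actives titrated to a 50 uM top concentration relative to DMSO.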
# [3] = target: guinea pig Leukotriene D4 Receptor (LTD4), CYSLTR1 (gene 100135514) (UniProt Q2NNR5); experiment: NVS_GPCR_gLTD4: NovaScreen (NVS) G Protein-Coupled Receptor Assay for guinea pig Leukotriene D4 Receptor (LTD4) (AID 2283248)
# Method in brief: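 Guinea pig lung membrane preparation; bound radioligand measured by filter scintillation after 1 h, loss of signal versus DMSO marking displacement. Compounds tested at 25 uM in duplicate, hits retested to max 50 uM.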
# [4] = target: human Serotonin, 5-Hydroxytryptamine Receptor 5A (5HT5A), HTR5A (gene 3361) (UniProt P47898); experiment: NVS_GPCR_h5HT5A: NovaScreen (NVS) G Protein-Coupled Receptor Assay for human Serotonin, 5-Hydroxytryptamine Receptor 5A (5HT5A) (AID 2283251)
# Method in brief: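 Membranes from HEK293 cells, radioligand binding read by filtration and scintillation after 1 h. Single-concentration duplicate testing at 25 uM, then concentration-response for actives; positive-direction fitting relative to DMSO.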
# [5] = target: rat Monoamine Oxidase, MAO-B, Peripheral (MAOBP), Maob (gene 25750) (UniProt P19643); experiment: NVS_ENZ_rMAOBP: NovaScreen (NVS) Enzymatic Assay for rat Monoamine Oxidase, MAO-B, Peripheral (MAOBP) (AID 2283242)
# [6] = target: human Vascular Endothelial Growth Factor Receptor 2 (VEGFR2), KDR (gene 3791) (UniProt P35968); experiment: NVS_ENZ_hVEGFR2: NovaScreen (NVS) Enzymatic Assay for human Vascular Endothelial Growth Factor Receptor 2 (VEGFR2) (AID 2283230)
# Method in brief: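 Cell-free recombinant VEGFR2 kinase, fluorescent substrate with electrophoretic mobility-shift separation; read 1 h after dosing. Screened at 25 uM in duplicate, hits to concentration-response up to 50 uM; loss-of-signal versus DMSO.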
# [7] = target: rat Catechol-O-Methyl Transferase (COMT), Comt (gene 24267) (UniProt P22734); experiment: NVS_ENZ_rCOMT: NovaScreen (NVS) Enzymatic Assay for rat Catechol-O-Methyl Transferase (COMT) (AID 2283235)
# Method in brief: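 Rat dorsal striatum extract served as COMT source; product quantified by HPLC/spectrophotometry, read at 0 h after dosing. Primary single-concentration screen at 25 uM, followed by concentration series to a 50 uM maximum.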
# [8] = tested on: rat Monoamine Oxidase, MAO-A, Peripheral (MAOAP), gene 29253; experiment: NVS_ENZ_rMAOAP: NovaScreen (NVS) Enzymatic Assay for rat Monoamine Oxidase, MAO-A, Peripheral (MAOAP) (AID 2283237)
# Method in brief: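 Scintillation counting tracked MAO-A activity in a cell-free rat liver mitochondrial membrane prep, read 1.17 hours after compound addition. Single-point duplicate testing at 25 uM preceded concentration-response follow-up; activity was fitted relative to DMSO.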
# [9] = target: rat Monoamine Oxidase, MAO-B, Central (MAOBC), Maob (gene 25750) (UniProt P19643); experiment: NVS_ENZ_rMAOBC: NovaScreen (NVS) Enzymatic Assay for rat Monoamine Oxidase, MAO-B, Central (MAOBC) (AID 2283238)
# Method in brief: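 Here MAO-B activity in rat brain preparations is quantified radiometrically, counts taken at 1.17 hours. Concentration-response runs reach 50 uM, with plate controls, and values are fitted as loss of signal from the DMSO baseline.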
# [10] = tested on: rat Monoamine Oxidase, MAO-A, Central (MAOAC), gene 29253; experiment: NVS_ENZ_rMAOAC: NovaScreen (NVS) Enzymatic Assay for rat Monoamine Oxidase, MAO-A, Central (MAOAC) (AID 2283243);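 further: potency refers to inhibition seen as signal drop below DMSO baseline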
# Method in brief: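 Single-concentration duplicate testing at 25 uM, then concentration-response for actives, in a lysate-based radiodetection MAO-A activity assay from rat brain. Enzyme activity measured 1.5 hours post-dosing; DMSO served as negative control and baseline.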
# [11] = tested on: guinea pig Muscarinic, Peripheral (Mperiperal) Receptor, Non-selective Binding, gene 100379235; experiment: NVS_GPCR_gMPeripheral_NonSelective: NovaScreen (NVS) G Protein-Coupled Receptor Assay for guinea pig Muscarinic, Peripheral (Mperiperal) Receptor, Non-selective Binding (AID 2283250)
# Method in brief: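 Screened in duplicate at 25 uM, hits retested in concentration series to 50 uM max, using bladder membrane radioligand displacement from guinea pig. Filtration and scintillation counting 1 h post-dose, fitted relative to DMSO.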
# [12] = target: guinea pig Opioid, Kappa 1 Receptor (OpiateK), OPRK1 (gene 100135587) (UniProt P41144); experiment: NVS_GPCR_gOpiateK: NovaScreen (NVS) G Protein-Coupled Receptor Assay for guinea pig Opioid, Kappa 1 Receptor (OpiateK) (AID 2283252);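 further: radioligand displacement from kappa opioid receptor in guinea pig cerebellar membranes; active means reduced radioligand binding relative to DMSO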
# Method in brief: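 Radioligand competition binding using guinea pig cerebellum membrane fraction; 2 h exposure; filter radiodetection. Single concentration 25 uM (duplicate), follow-up concentration-response for actives.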
# [13] = target: sheep Cyclooxygenase-2 (Cox2), PTGS2 (gene 443460) (UniProt P79208); experiment: NVS_ENZ_oCOX2: NovaScreen (NVS) Enzymatic Assay for sheep Cyclooxygenase-2 (Cox2) (AID 2283231)
# Method in brief: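 Colorimetric absorbance read-out of COX activity, taken 0.66 hour post-dosing, using native protein from sheep placenta. Single-concentration duplicate screen (25 uM), then singleton concentration-response up to 50 uM for actives.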
# [14] = target: rat Constitutive Nitric Oxide Synthase (CNOS), Nos1 (gene 24598) (UniProt P29476); experiment: NVS_ENZ_rCNOS: NovaScreen (NVS) Enzymatic Assay for rat Constitutive Nitric Oxide Synthase (CNOS) (AID 2283236)
# Method in brief: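 Single 25 uM duplicate screen, then concentration series to 50 uM for chemicals meeting threshold. Rat brain membrane-derived CNOS activity detected radiometrically by filtration and scintillation counting, 1 h after compound addition; DMSO as baseline.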
# [15] = target: human Serotonin, 5-Hydroxytryptamine Receptor 2A (5HT2A), HTR2A (gene 3356) (UniProt P28223); experiment: NVS_GPCR_h5HT2A: NovaScreen (NVS) G Protein-Coupled Receptor Assay for human Serotonin, 5-Hydroxytryptamine Receptor 2A (5HT2A) (AID 2283249)
# Method in brief: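 Radioligand displacement on human cortex tissue extract, counted by filtration and scintillation 1.5 h post-dosing. Initial single-concentration screen at 25 uM in duplicate, concentration series in follow-up; DMSO as baseline.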
# [16] = tested on: bovine Angiotensin II Receptor Type 2 (AT2), gene 407157; experiment: NVS_GPCR_bAT2: NovaScreen (NVS) G Protein-Coupled Receptor Assay for bovine Angiotensin II Receptor Type 2 (AT2) (AID 2283240)
# Method in brief: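 Radioligand displacement on bovine cerebellar membranes, 1 hour incubation, filter-based scintillation counting; loss of signal vs DMSO. Duplicate single-point screen at 25 uM, then concentration-response to 50 uM maximum.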
# [17] = target: rat Acetylcholinesterase (AChE), Ache (gene 83817) (UniProt P37136); experiment: NVS_ENZ_rAChE: NovaScreen (NVS) Enzymatic Assay for rat Acetylcholinesterase (AChE) (AID 2283233)
# Method in brief: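 Compounds first screened at 25 uM in duplicate, then those passing threshold tested in concentration series up to 50 uM, against AChE from rat brain membranes. Enzyme activity read by absorbance at 0.33 h; inhibition scored versus DMSO.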
# [18] = NVS_GPCR_bNPY_NonSelective: NovaScreen (NVS) G Protein-Coupled Receptor Assay for bovine Neuropeptide Y (NPY) Receptor, Non-selective Binding (AID 2283245)
# Method in brief: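 Displacement of radioligand from bovine hippocampal membrane receptors, read by filtration and scintillation counting after 1 hour. Concentration-response to a top of 50 uM followed a 25 uM duplicate primary screen. Loss of signal versus DMSO.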
# rat Monoamine Oxidase, MAO-B, Peripheral (MAOBP), Maob (gene 25750), sequence (P19643 whole entry, looked up): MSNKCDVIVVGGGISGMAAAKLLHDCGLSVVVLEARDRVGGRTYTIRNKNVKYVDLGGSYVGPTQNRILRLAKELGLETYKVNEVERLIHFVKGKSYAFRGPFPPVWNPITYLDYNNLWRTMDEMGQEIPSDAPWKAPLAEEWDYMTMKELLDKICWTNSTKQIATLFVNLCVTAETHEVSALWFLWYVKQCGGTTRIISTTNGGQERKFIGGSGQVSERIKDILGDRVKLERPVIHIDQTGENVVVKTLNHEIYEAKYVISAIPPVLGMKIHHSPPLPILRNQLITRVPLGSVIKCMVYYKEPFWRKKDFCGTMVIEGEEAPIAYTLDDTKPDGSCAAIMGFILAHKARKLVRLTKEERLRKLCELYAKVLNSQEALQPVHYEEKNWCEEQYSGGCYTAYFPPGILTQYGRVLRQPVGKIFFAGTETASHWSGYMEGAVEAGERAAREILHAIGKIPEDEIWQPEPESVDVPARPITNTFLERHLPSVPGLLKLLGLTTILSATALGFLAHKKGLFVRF
# human Serotonin, 5-Hydroxytryptamine Receptor 5A (5HT5A), HTR5A (gene 3361), sequence (P47898 whole entry, looked up): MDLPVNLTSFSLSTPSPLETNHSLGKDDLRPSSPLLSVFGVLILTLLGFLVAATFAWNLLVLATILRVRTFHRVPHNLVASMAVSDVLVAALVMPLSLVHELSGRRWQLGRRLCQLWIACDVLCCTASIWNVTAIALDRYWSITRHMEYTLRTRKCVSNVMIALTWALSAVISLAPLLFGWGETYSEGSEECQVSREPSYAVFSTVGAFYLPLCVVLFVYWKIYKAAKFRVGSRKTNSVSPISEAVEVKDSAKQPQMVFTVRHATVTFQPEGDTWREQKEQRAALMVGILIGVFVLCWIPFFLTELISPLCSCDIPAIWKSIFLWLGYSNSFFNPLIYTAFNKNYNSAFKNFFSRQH
# human Vascular Endothelial Growth Factor Receptor 2 (VEGFR2), KDR (gene 3791), sequence (P35968 whole entry, looked up): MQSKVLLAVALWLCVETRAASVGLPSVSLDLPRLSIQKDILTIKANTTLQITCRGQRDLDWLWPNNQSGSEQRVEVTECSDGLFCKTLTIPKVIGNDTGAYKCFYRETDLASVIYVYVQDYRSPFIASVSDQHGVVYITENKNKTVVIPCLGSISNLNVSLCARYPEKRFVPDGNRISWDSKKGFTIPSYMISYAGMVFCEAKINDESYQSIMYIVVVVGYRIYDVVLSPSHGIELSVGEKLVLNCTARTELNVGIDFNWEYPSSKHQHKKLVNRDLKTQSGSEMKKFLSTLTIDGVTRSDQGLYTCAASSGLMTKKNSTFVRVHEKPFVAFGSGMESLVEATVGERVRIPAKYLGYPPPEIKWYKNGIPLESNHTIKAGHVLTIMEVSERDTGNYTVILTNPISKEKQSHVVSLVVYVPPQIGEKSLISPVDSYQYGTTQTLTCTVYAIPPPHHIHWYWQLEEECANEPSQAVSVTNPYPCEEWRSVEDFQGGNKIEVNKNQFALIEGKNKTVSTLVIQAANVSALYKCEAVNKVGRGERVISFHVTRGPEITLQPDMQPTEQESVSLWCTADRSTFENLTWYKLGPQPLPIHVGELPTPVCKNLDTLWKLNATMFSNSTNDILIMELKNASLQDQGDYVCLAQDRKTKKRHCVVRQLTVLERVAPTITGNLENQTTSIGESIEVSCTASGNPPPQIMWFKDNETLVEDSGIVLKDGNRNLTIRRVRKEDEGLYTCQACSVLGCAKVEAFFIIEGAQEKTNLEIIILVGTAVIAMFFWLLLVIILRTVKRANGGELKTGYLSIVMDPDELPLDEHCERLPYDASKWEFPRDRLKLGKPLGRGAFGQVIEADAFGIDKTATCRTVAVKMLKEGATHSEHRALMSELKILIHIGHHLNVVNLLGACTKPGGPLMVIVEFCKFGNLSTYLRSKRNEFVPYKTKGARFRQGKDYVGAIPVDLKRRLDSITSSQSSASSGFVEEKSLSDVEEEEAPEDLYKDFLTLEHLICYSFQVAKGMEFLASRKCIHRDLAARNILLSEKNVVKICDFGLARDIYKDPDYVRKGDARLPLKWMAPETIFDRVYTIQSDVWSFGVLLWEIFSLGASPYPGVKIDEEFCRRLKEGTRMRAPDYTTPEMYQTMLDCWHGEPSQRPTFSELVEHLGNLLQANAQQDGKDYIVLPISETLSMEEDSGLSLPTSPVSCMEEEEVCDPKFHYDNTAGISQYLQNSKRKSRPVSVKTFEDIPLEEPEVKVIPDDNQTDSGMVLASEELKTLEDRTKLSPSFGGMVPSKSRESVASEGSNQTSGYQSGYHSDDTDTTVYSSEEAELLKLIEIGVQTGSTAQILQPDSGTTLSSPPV
# rat Catechol-O-Methyl Transferase (COMT), Comt (gene 24267), sequence (P22734 whole entry, looked up): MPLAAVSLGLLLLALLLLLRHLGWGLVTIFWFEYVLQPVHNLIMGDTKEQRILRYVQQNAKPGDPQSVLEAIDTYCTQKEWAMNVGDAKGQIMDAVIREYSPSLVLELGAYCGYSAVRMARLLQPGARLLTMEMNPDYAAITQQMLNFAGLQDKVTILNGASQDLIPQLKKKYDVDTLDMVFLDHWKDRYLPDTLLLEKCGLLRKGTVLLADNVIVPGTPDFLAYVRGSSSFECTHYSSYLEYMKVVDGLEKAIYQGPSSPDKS
# guinea pig Opioid, Kappa 1 Receptor (OpiateK), OPRK1 (gene 100135587), sequence (P41144 whole entry, looked up): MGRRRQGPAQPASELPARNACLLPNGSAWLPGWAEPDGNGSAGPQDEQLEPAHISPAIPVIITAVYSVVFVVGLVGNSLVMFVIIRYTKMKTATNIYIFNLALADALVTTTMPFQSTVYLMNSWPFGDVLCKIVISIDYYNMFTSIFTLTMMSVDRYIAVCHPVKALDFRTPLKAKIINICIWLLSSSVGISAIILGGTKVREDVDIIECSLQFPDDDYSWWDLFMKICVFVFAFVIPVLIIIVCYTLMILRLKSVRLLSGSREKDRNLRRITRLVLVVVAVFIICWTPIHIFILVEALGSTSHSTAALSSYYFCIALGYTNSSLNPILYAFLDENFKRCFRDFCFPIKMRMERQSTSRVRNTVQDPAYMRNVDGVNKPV
# sheep Cyclooxygenase-2 (Cox2), PTGS2 (gene 443460), sequence (P79208 whole entry, looked up): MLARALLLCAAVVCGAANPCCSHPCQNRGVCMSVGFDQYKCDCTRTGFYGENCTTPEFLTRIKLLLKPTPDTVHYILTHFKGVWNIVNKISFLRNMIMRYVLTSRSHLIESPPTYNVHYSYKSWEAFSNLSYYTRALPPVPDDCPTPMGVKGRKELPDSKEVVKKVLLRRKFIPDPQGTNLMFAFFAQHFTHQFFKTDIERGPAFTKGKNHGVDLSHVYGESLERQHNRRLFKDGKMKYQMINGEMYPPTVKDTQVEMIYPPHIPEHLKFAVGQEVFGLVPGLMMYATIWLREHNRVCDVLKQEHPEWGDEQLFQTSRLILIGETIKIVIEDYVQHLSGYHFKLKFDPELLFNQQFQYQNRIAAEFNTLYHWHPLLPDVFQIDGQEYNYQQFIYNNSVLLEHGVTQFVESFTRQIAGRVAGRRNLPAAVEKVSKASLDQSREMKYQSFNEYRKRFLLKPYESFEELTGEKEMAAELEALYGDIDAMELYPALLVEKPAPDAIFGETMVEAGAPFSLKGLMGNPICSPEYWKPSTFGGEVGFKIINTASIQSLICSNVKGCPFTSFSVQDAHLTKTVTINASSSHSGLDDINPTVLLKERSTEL
# human Serotonin, 5-Hydroxytryptamine Receptor 2A (5HT2A), HTR2A (gene 3356), sequence (P28223 whole entry, looked up): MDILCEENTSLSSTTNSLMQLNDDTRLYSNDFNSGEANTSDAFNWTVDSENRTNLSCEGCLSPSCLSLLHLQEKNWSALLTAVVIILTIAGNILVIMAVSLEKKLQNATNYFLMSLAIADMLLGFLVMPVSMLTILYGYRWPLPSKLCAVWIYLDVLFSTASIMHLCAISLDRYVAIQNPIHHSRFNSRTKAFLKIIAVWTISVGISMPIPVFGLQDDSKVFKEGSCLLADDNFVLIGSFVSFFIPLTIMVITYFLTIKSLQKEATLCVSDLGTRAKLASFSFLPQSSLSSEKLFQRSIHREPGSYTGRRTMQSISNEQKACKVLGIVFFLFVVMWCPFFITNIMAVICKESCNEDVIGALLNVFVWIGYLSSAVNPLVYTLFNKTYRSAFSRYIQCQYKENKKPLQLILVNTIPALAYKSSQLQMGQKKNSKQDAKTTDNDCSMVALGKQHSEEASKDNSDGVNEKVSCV
# rat Monoamine Oxidase, MAO-B, Central (MAOBC), Maob (gene 25750), sequence (P19643 whole entry, looked up): as the sequence (P19643 whole entry, looked up) above
# Adenosine receptor A1 (Bos taurus), sequence (P28190 whole entry, looked up): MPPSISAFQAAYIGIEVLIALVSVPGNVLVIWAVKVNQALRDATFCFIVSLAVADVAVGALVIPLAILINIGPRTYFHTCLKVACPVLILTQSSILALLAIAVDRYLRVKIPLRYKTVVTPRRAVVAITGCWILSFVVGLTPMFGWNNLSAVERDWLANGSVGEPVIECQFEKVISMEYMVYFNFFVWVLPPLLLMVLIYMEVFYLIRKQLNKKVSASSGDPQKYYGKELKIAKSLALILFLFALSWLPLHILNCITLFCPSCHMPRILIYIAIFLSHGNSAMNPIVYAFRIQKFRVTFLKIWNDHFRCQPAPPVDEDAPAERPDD
smiles,measurement,setting,value
O=C(O)C(F)(F)C(F)(F)C(F)(F)C(F)(F)C(F)(F)C(F)(F)C(F)(F)C(F)(F)C(F)(F)F,outcome,[1],inactive
same,AC50,[2],11.6 µM (active)
same,outcome,[3],inactive
same,AC50,[4],20.7 µM (active)
CCSC(=O)N(CC)C1CCCCC1,AC50,[5],32.8 µM (active)
CCOC(=O)C(O)(c1ccc(Cl)cc1)c1ccc(Cl)cc1,outcome,[6],inactive
Cc1ccccc1CO[C@@H]1C[C@@]2(C(C)C)CC[C@]1(C)O2,outcome,[7],inactive
Cc1cc(O)ccc1Cl,AC50,[8],19.1 µM (active)
same,AC50,[9],13.6 µM (active)
same,AC50,[5],25 µM (active)
same,AC50,[10],18.5 µM (active)
O=C(N[C@H]1CN2CCC1CC2)c1cc2ccoc2cn1,outcome,[11],inactive
same,outcome,[12],inactive
CCC(=O)O[C@H]1CC[C@H]2[C@@H]3CCC4=CC(=O)CC[C@]4(C)[C@H]3CC[C@]12C,outcome,[13],inactive
O=S(=O)(O)C(F)(F)C(F)(F)C(F)(F)C(F)(F)F,AC50,[2],12.2 µM (active)
CN(C)CCO,outcome,[14],inactive
CCC(C)(CC)c1cc(NC(=O)c2c(OC)cccc2OC)on1,outcome,[7],inactive
Cc1cccc(C)c1N,outcome,[13],inactive
same,outcome,[15],inactive
CCOCCOC(C)=O,outcome,[9],inactive
CCNc1nc(NC(C)C)nc(SC)n1,outcome,[16],inactive
same,AC50,[1],13.4 µM (active)
C[C@]12CCC(=O)C=C1CC[C@@H]1[C@@H]2CC[C@]2(C)C(=O)CC[C@@H]12,AC50,[17],24.4 µM (active)
same,outcome,[12],inactive
CC1=C2C[C@H]3[C@@H](CC=C4C[C@@H](O)CC[C@@]43C)[C@@H]2CC[C@]12O[C@@H]1C[C@H](C)CN[C@H]1[C@H]2C,outcome,[6],inactive
same,outcome,[5],inactive
same,AC50,[12],1.33 µM (active)
Cc1ccc(O)c(C)c1,AC50,[13],18.4 µM (active)
CCC(C)c1cc([N+](=O)[O-])cc([N+](=O)[O-])c1O (stereo not given),outcome,[6],inactive
same,AC50,[7],1.1 µM (active)
same,outcome,[2],inactive
COc1ccc(O)c(C(C)(C)C)c1,outcome,[4],inactive
O=S(=O)(O)C(F)(F)C(F)(F)C(F)(F)C(F)(F)C(F)(F)C(F)(F)F,outcome,[6],inactive
same,AC50,[2],10.8 µM (active)
CCCCCCCCCC[N+](C)(C)CCCCCCCCCC,AC50,[6],26 µM (active)
same,AC50,[10],34 µM (active)
same,AC50,[18],22.5 µM (active)
same,AC50,[15],5 µM (active)
same,AC50,[11],25 µM (active)
same,AC50,[4],9.63 µM (active)

# From PubChem BioAssay (EPA / NIEHS)
